# Compounds with a hit are over-represented: about 12% of the library has one in this group of screens.
# Sm TGR block: S. mansoni TGR enzyme inhibition. Q962Y6. purified TGR, DTNB reduction, TNB absorbance 405 nm. Potency, µM (doses to about 114 µM), for inactives: at the highest dose activity change, negative = inhibition, usual class: inhibitors. 360,000 compounds, 3% hits. AID 485364; note: % is set by controls: 0 for no effect and ±100 for the full control effect; nearly all actives have a fitted effect of over 60% in size
#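 Kinetic colorimetric format: TGR-catalysed, NADPH-driven DTNB reduction monitored via TNB absorbance. Enzyme dispensed at 20 nM; compound exposure 15 min at room temperature before reaction start.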
# SARS PLP yeast: inhibitors of SARS-CoV papain-like protease in yeast. Potency, µM (doses to about 32.9 µM), inactives show at the top dose activity, positive = growth rescue, usual class: activators. S. cerevisiae expressing SARS-CoV PLpro, growth rescue. AID 485353. 330,000 compounds, 0.19% hits; calls by dose curve; note: 0% is about no effect; nearly all actives have a fitted effect of over 55% in size
# Pf growth 96h: P. falciparum growth inhibition at 96 hour, primary screen for plastid delayed-death inhibitors; P. falciparum luciferase reporter growth, 96 h; Potency, µM (doses to about 28.7 µM), inactives show top-dose activity change, negative = inhibition, actives largely listed as inhibitors; 320,000 compounds, 6.9% hits; AID 504834; note: % is set by controls: 0 for no effect and ±100 for the full control effect
#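 Readout is luminescence from an integrated firefly luciferase in P. falciparum. Red cells, 2% hematocrit and 0.05% parasitemia final, were cultured with compound through two parasite generations (96 hours) at 37 C, 5% CO2.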
# Pf growth 48h: inhibits P. falciparum growth in the first generation, 48 h | 310,000 compounds, 5.9% hits | P. falciparum luciferase growth in erythrocytes, 48 h | AID 504832 | Potency, µM (highest dose often 28.7 µM), for inactives: top-dose activity change, negative = inhibition, most hits filed as inhibitors; note: % is set by controls: 0 for no effect and ±100 for the full control effect
#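 Here the parasites carry a stable luciferase gene and grow inside erythrocytes in Albumax-based RPMI medium with compound for one erythrocytic cycle. Activity is scored as loss of luminescent signal.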
# Active calls of the source: *; u = inconclusive; x = not tested or not shown; [ ] = another dose, or the depositor's remark. Unless noted, calls come from the whole dose curve; as a rule, active = well fitted curve in the direction sought with a large enough effect; inconclusive = small, poorly fitted or top-dose-only effect, or another doubt; inactive = no such curve, though single readings can be large; an effect the other way counts as inactive or inconclusive. Potency is the fitted concentration of half-maximal effect.
SMILES,Sm TGR block,SARS PLP yeast,Pf growth 96h,Pf growth 48h
Cc1c(NC(=O)c2ccc(N3CCCC3)c([N+](=O)[O-])c2)cccc1-c1nc2ccccc2s1,-4%,6%,u,10µM*
O=C(CCc1ccccc1)NC(=S)Nc1ccccc1[N+](=O)[O-],-22%,1%,u,25%
CCn1cnc2c(NCCc3cccnc3)nc(C#N)nc21,50µM*,6%,u,-21%
COc1ccc(N(CC(=O)Nc2ccc(S(=O)(=O)N3CCOCC3)cc2)S(=O)(=O)c2ccc(F)cc2)cc1,8%,-1%,-1%,13µM*
CSc1ccc(-c2nc3cccc(C)n3c2Nc2ccc(Cl)cc2)cc1,19%,x,x,x
Cc1cc(C)n(CC2CC(=O)N(c3ccc(Cl)c(Cl)c3)C2=O)n1 (configuration not stated),-24%,3%,7%,7%
CCc1cccc(CC)c1NC(=O)C1SC(=Nc2ccccc2C)C(c2nc3ccccc3s2)=C1N (configuration not stated),-3%,-9%,7.4µM*,x
C[C@H](NC(=O)[C@H]1N2C(=O)c3ccccc3C2SC1(C)C)C(=O)NCC1CCCO1 (some centres not stated),-1%,u,-26%,-17%
Cc1ccc(Cl)cc1Nc1nn2c(=O)c3ccc(C(=O)NC4CCCCC4)cc3nc2s1,-2%,x,x,x
O=c1c2ccccc2nc(/C=C/c2ccc([N+](=O)[O-])o2)n1-c1ccc(O)cc1,u,0%,u,9.3µM*
CCOc1ccc(Br)cc1C(=O)N/N=C/c1ccccn1,6%,-1%,u,9.3µM*
O=C(N/N=C/c1ccccc1O)NC12CC3CC(CC(C3)C1)C2,-20%,-3%,2.6µM*,1.2µM*
COc1ccc(C(=O)c2c(NC(C)=O)sc3c2CCN(C(=O)OC(C)(C)C)C3)cc1,u,-1%,9.3µM*,8.3µM*
CCOc1ccc(N(CC(=O)NCc2ccco2)S(=O)(=O)c2ccc(OC)c(OC)c2)cc1,32µM*,-1%,24%,12µM*
CC(=O)c1cccc(N(C(=O)c2ccccn2)C(C(=O)NC2CCCCC2)c2cccs2)c1 (configuration not stated),-15%,u,1.7µM*,2.6µM*
CC1(C)N=C(N)NC(Nc2ccccc2Cl)=N1,-10%,x,31%,-34%
CC(=O)N1CCCc2cc(S(=O)(=O)N(C)CC(=O)Nc3ccc(Cl)cc3C)ccc21,-3%,x,x,x
CC(C)(CNC(=S)NCCc1ccccc1)CNC(=S)NCCc1ccccc1,-1%,20%,u,13µM*
COC(=O)c1c(-c2ccc3ccccc3c2)csc1NC(=O)Cc1ccc(OC)c(OC)c1,10%,-3%,9.3µM*,8.3µM*
Cc1c(C(=O)N2CCN(S(=O)(=O)c3cc(F)ccc3F)CC2)oc2ccccc12,-5%,-4%,-45%,u
CCOC(=O)NN1C(=O)c2ccccc2NC1c1cccs1 (configuration not stated),-24%,0%,12%,40%
COc1cccc(NC(=O)c2cc([N+](=O)[O-])ccc2NCc2cccnc2)c1,-4%,-10%,u,10µM*
COc1ccccc1NC(=O)COc1ccc(Br)cc1CNCCCN1CCOCC1,-14%,-1%,2%,u
CC(C)(C)C(=O)CN1C2=NCCCN2c2ccccc21,-2%,1%,u,-11%
Cc1cc(C(=O)CSc2nn(-c3ccccc3)c(=S)s2)c(C)n1Cc1ccco1,-23%,2%,x,u
SMILES,Sm TGR block,SARS PLP yeast,Pf growth 96h,Pf growth 48h
COC(=O)C1=C(C)N=C2SC(C#N)=C(N)N2C1c1ccc(OCc2ccccc2)cc1 (configuration not stated),0%,-12%,12µM*,x
O=C(OCc1cccc(C(F)(F)F)c1)c1cc([N+](=O)[O-])ccc1N1CCOCC1,0%,-3%,u,u
N#C/C(=C\c1ccc2c(c1)OCCO2)C(=O)Nc1ccc(C(=O)O)cc1,u,-1%,47%,8%
c1ccc(-c2noc(CSc3nnc(Cc4cccs4)n3-c3ccccc3)n2)cc1,2%,-2%,0%,u
COC(=O)c1ccccc1NC(=O)C(C)c1ccc([N+](=O)[O-])cc1 (configuration not stated),12%,0%,u,-23%[5.75 µM]
O=C(COc1ccc(Cl)cc1)NCc1nnc(SCC(=O)c2ccccc2)o1,-16%,-5%,4.1µM*,-6%
CCOC(=O)COn1c(=O)c(-c2ccc(Br)cc2)[n+]([O-])c2ccccc21,-15%,1%,78%,35%
COc1ccc(CNc2nc3ccccc3n2CCN2CCCCC2)cc1,-4%,0%,u,-30%[5.75 µM]

# Source: PubChem (National Center for Advancing Translational Sciences (NCATS))
